From PubChem BioAssay (NCI) come the findings set out here.

Some test systems named below: SK-MEL-2 melanoma; EKVX NSCLC; SN12C renal; UO-31 renal; TK-10 renal; ACHN renal; CAKI-1 renal; A498 renal; CCRF-CEM leukemia; MOLT-4 leukemia; SR leukemia; RPMI-8226 leukemia; OVCAR-8 ovarian; OVCAR-5 ovarian; OVCAR-4 ovarian; SK-OV-3 ovarian; IGROV1 ovarian; OVCAR-3 ovarian; HS 578T breast; NCI/ADR-RES ovarian.
What all share (test): NCI-60 one-dose screen, 48 h (100 = growth as untreated, 0 = no growth, -100 = all killed)
Holding throughout (conditions): 10 µM unless noted

Several values for one entry are separate records, joined by “and”; a condition that tells them apart may be missing. Equal values may be shown once. This is part of a sample that, as a whole, favours compounds with a hit. Of some 83,000 tested, about 20% had one in any assay.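 96-well plates, one dose, 48 hours. Percent growth reported; active if below 10.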 Activity calls are given as the source filed them.

For the compound `COc1ccc(N=Nc2c(N)nn3c(N)c(C#N)c(-c4ccccc4)nc23)cc1`, the growth in the test on SK-MEL-2 melanoma is 97.6% (inactive); in the test on EKVX NSCLC, 38.9% (inactive); in the test with SN12C renal, 40.8% (inactive); in the test on UO-31 renal, 28.4% (inactive); in the test with TK-10 renal, 57.4% (inactive); in the test with ACHN renal, 25.7% (inactive). Moreover, the growth with CAKI-1 renal was 15.9% (inactive); in the test on A498 renal, 113% (inactive); in the test with CCRF-CEM leukemia, 72.7% (inactive); with MOLT-4 leukemia, 72.8% (inactive); with SR leukemia, 73.8% (inactive); in the test with RPMI-8226 leukemia, 13.8% (inactive). Moreover, the growth in the test with OVCAR-8 ovarian was 8.3% (active); with OVCAR-5 ovarian, 72.8% (inactive); with OVCAR-4 ovarian it was -13.4% (active); with SK-OV-3 ovarian, 13.1% (inactive); in the test on IGROV1 ovarian, 20.8% (inactive); in the test with OVCAR-3 ovarian it was -6.99% (active). The growth in the test on HS 578T breast was -0.615% (active); in the test on NCI/ADR-RES ovarian it was 6.35% (active).

In the case of `O=C(CCl)Nc1ccc(C(=O)/C=C/c2cc3ccccc3nc2Cl)cc1`, the growth was -3.09% (active) and 60% (inactive) in the test with SK-MEL-2 melanoma; -5.66% (active) and 36.7% (inactive) with EKVX NSCLC; -74.1% (active) and 39.4% (inactive) with SN12C renal; -98.1% (active) and 1.88% (active) in the test with UO-31 renal; 49.1% (inactive) and 74.8% (inactive) with TK-10 renal; -99.2% (active) and 9.77% (active) in the test with ACHN renal. Besides, the growth in the test with CAKI-1 renal is -43.5% (active) and 11.1% (inactive); with A498 renal it was 116% (inactive) and 193% (inactive); in the test on CCRF-CEM leukemia it was -23.1% (active) and 5.66% (active); in the test on MOLT-4 leukemia it was -46% (active) and 18.3% (inactive); in the test with SR leukemia, -69.5% (active) and 25.5% (inactive); in the test with RPMI-8226 leukemia, -36.6% (active) and 40.5% (inactive). Moreover, the growth with OVCAR-8 ovarian was 14.6% (inactive) and 48.6% (inactive); in the test on OVCAR-5 ovarian, -61.1% (active) and 55.9% (inactive); with OVCAR-4 ovarian, -59.6% (active) and 54.7% (inactive); in the test with SK-OV-3 ovarian, 70.5% (inactive) and 66.7% (inactive); in the test on IGROV1 ovarian, -84.1% (active) and 39.2% (inactive); in the test on OVCAR-3 ovarian it was -59.5% (active) and 42.4% (inactive). Moreover, the growth in the test with NCI/ADR-RES ovarian is -26.4% (active) and 4.54% (active).

Regarding `Cc1nn(-c2ccccc2)c2nc(C)n(C(=O)N/N=C/c3ccccc3)c(=O)c12`, the growth with SK-MEL-2 melanoma was 105% (inactive); with EKVX NSCLC, 94.4% (inactive); in the test on SN12C renal it was 97.9% (inactive); with UO-31 renal it was 74.1% (inactive); with TK-10 renal it was 123% (inactive); in the test on ACHN renal, 94.9% (inactive). In addition, the growth in the test with CAKI-1 renal is 76.9% (inactive); with A498 renal, 112% (inactive); in the test with CCRF-CEM leukemia it was 96.3% (inactive); with MOLT-4 leukemia, 102% (inactive); in the test with SR leukemia it was 115% (inactive); with RPMI-8226 leukemia, 103% (inactive). Further, the growth with OVCAR-8 ovarian was 101% (inactive); in the test on OVCAR-5 ovarian, 101% (inactive); in the test with OVCAR-4 ovarian it was 101% (inactive); in the test with SK-OV-3 ovarian it was 95.5% (inactive); in the test on IGROV1 ovarian, 97.6% (inactive); in the test on OVCAR-3 ovarian, 118% (inactive). Further, the growth in the test with NCI/ADR-RES ovarian is 100% (inactive).

Turning to `O=C(c1cc2cc(OCCCN3CCC3)ccc2[nH]1)N1C[C@@H](CCl)c2c1cc(OCc1ccccc1)c1ccccc21`, the growth is -93.4% (active) in the test on SK-MEL-2 melanoma; -46% (active) in the test with EKVX NSCLC; -40.1% (active) with SN12C renal; -84.6% (active) in the test on UO-31 renal; -3.9% (active) with TK-10 renal; -96.8% (active) in the test with ACHN renal. Moreover, the growth in the test on CAKI-1 renal is -84.6% (active); in the test on A498 renal, -25.3% (active); in the test on CCRF-CEM leukemia, -18.2% (active); in the test on MOLT-4 leukemia, -15.4% (active); with SR leukemia, -9.25% (active); in the test with RPMI-8226 leukemia it was -37.1% (active). The growth was -37.6% (active) with OVCAR-8 ovarian; -76.9% (active) in the test with OVCAR-5 ovarian; -57.7% (active) in the test on OVCAR-4 ovarian; -9.06% (active) in the test on SK-OV-3 ovarian; -53.8% (active) in the test on IGROV1 ovarian; -29.5% (active) in the test with OVCAR-3 ovarian. The growth in the test on NCI/ADR-RES ovarian is -34.9% (active).

Take `COc1ccccc1NC(=O)c1ccc(NC(=O)CCl)s1`: the growth is 37.1% (inactive) in the test with SK-MEL-2 melanoma; 59.7% (inactive) in the test with EKVX NSCLC; -52.8% (active) with SN12C renal; -20.5% (active) in the test on UO-31 renal; -6.19% (active) with TK-10 renal; 10.2% (inactive) with ACHN renal. For the same compound, the growth in the test with CAKI-1 renal is -13.1% (active); in the test with A498 renal, 73.1% (inactive); in the test with CCRF-CEM leukemia, -18.9% (active); with MOLT-4 leukemia, -19.5% (active); with SR leukemia, 2.06% (active); with RPMI-8226 leukemia it was -37.4% (active). Besides, the growth was -61% (active) in the test on OVCAR-8 ovarian; 2.87% (active) with OVCAR-5 ovarian; 65.2% (inactive) in the test with OVCAR-4 ovarian; -4.26% (active) in the test on SK-OV-3 ovarian; -63.9% (active) in the test with IGROV1 ovarian; 1.97% (active) in the test on OVCAR-3 ovarian. Moreover, in the test with NCI/ADR-RES ovarian, the growth was 2.28% (active).

For `N#C/C(=C/c1ccc([N+](=O)[O-])cc1)c1nnc(NC(=O)c2ccc(-n3c(=O)[nH]c4ccccc4c3=O)cc2)s1`, the growth was 103% (inactive) in the test on SK-MEL-2 melanoma; 93.9% (inactive) in the test with EKVX NSCLC; 94% (inactive) in the test with SN12C renal; 75.6% (inactive) in the test on UO-31 renal; 108% (inactive) in the test with TK-10 renal; 96.3% (inactive) with ACHN renal. For the same compound, the growth in the test with CAKI-1 renal was 92% (inactive); in the test on A498 renal, 132% (inactive); in the test on CCRF-CEM leukemia, 97.8% (inactive); in the test on MOLT-4 leukemia it was 98.5% (inactive); in the test on SR leukemia, 91.6% (inactive); in the test with RPMI-8226 leukemia, 98.1% (inactive). The growth with OVCAR-8 ovarian was 93.4% (inactive); with OVCAR-5 ovarian it was 110% (inactive); with OVCAR-4 ovarian, 95.6% (inactive); in the test on SK-OV-3 ovarian it was 104% (inactive); with IGROV1 ovarian, 98.6% (inactive); in the test on OVCAR-3 ovarian, 103% (inactive). In the test with NCI/ADR-RES ovarian, the growth is 94.2% (inactive).

Consider `CN1C(=O)/C(=C/c2ccco2)S/C1=N/c1nccs1`, for which the growth was 108% (inactive) in the test with SK-MEL-2 melanoma; 91.8% (inactive) in the test with EKVX NSCLC; 100% (inactive) with SN12C renal; 80.9% (inactive) with UO-31 renal; 130% (inactive) with TK-10 renal; 100% (inactive) in the test with ACHN renal. Besides, the growth in the test with CAKI-1 renal is 91.7% (inactive); in the test with A498 renal, 107% (inactive); in the test on CCRF-CEM leukemia it was 96.8% (inactive); with MOLT-4 leukemia, 107% (inactive); in the test on SR leukemia it was 89.5% (inactive); with RPMI-8226 leukemia, 115% (inactive). The growth was 104% (inactive) in the test with OVCAR-8 ovarian; 110% (inactive) in the test on OVCAR-5 ovarian; 97.8% (inactive) in the test with OVCAR-4 ovarian; 106% (inactive) in the test on SK-OV-3 ovarian; 106% (inactive) in the test on IGROV1 ovarian; 114% (inactive) with OVCAR-3 ovarian. In the test on NCI/ADR-RES ovarian, the growth was 101% (inactive).
